Bioassay records as filed in PubChem BioAssay.
NIH3T3 tox: Cytotoxic Profiling in NIH 3T3 Cell Line of Diverse Libraries Using Quantitative High-Throughput Screening; NIH 3T3 viability, CellTiter-Glo ATP luminescence, 48-72 h; Potency, µM (top dose mostly 96.7 µM), inactives show at the highest dose activity change, negative = cytotoxicity, usual class: inhibitors; 94,000 tested, 4.3% active; AID 1345082, 2018; note: nearly all actives have a fitted effect of over 55% in size
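ATP-dependent luminescence (CellTiter-Glo) served as the viability signal for NIH 3T3 cells treated with compound for 48 or 72 hr at 37 °C.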
NPR1 antag: Natriuretic polypeptide receptor (hNpr1) antagonism - Primary qHTS; Atrial natriuretic peptide receptor 1 (Homo sapiens), P16066; HEK293 hNpr1 GloSensor cGMP, ANP-stimulated luminescence; Potency, µM (highest dose often 46.3 µM), for inactives: at the top dose activity change, negative = inhibition, hits mostly inhibitors; 76,000 tested, 1.6% active; AID 1347048, 2019; calls by dose curve; note: nearly all actives have a fitted effect of over 60% in size
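HEK293 cells stably expressing human Npr1 and cGMP GloSensor pGS-40F, loaded 2 h with 2% GloSensor reagent, given compound 30 min at room temperature. Luminescence read before and 20 min after 0.1 nM hNppA.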
HEK293 tox: Cytotoxic Profiling in HEK 293 Cell Line of Diverse Libraries Using Quantitative High-Throughput Screening | HEK 293 viability, ATP luminescence (CellTiter-Glo), 48-72 h | 94,000 tested, 6.6% active | Potency, µM (series often up to 115 µM), for the others: at the top dose activity change, negative = cytotoxicity, most hits filed as inhibitors; note: nearly all actives have a fitted effect of over 60% in size
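HEK 293 seeded at 250 cells/well receive compound via pintool. After 48 or 72 hr at 37 degree Celsius, 5% CO2 and 95% humidity, CellTiter-Glo is dispensed and luminescence read following 10 min at room temperature.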
FLuc inh: Firefly luciferase inhibition profiling of diverse chemical library using quantitative high-throughput screening; Luciferin 4-monooxygenase (Photinus pyralis), P08659; AID 1347043, 2019; purified P. pyralis luciferase, luminescence, biochemical; Potency, µM (doses to about 115 µM), usual class: inhibitors; 76,000 tested, 2.5% active; note: nearly all actives have a fitted effect of over 65% in size
Target sequence (P08659 whole entry, looked up): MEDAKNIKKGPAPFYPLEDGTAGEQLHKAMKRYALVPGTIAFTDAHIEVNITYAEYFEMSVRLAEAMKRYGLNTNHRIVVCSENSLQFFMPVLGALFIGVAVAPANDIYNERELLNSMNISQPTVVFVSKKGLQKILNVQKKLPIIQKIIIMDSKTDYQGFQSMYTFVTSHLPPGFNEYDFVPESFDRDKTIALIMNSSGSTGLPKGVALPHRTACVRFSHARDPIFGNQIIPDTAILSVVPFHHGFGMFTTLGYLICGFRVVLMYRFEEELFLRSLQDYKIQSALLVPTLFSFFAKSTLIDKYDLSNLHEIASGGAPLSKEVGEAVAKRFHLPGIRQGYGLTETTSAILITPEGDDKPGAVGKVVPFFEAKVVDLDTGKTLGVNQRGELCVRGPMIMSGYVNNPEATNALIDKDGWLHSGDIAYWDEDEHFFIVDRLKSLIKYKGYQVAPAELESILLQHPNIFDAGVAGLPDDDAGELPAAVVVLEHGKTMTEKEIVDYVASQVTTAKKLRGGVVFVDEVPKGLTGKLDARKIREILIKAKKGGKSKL
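Purified P. pyralis luciferase (10nM final) in 50mM Tris acetate pH 7.5, 10mM Mg acetate, 0.01% Tween-20, 0.05% BSA with 10uM D-luciferin and 10uM ATP. Compounds titrated qHTS. Luminescence imaged on CCD.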
GPT2 inhibitor: Primary qHTS assay for inhibitors of Glutamate pyruvate transaminase 2 (GPT2). Potency, µM (titrated, usually from 57.7 µM), without a hit: top-dose activity change, negative = inhibition, most hits filed as inhibitors. 100,000 tested, 0.25% active. Recombinant GPT2, coupled pyruvate oxidase/HRP Amplex Red fluorescence. Alanine aminotransferase 2 (Homo sapiens), Q8TD30; note: nearly all actives have a fitted effect of over 60% in size
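Fluorescence read-out: pyruvate from GPT2 turnover coupled to pyruvate oxidase, HRP and Amplex Red (0.2mM ThPP, 0.2U/mL PO and HRP, 50uM Amplex final). Substrates 250uM a-KG, 2mM L-alanine; enzyme 10ng/uL; 30 min RT.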
* = called active by the depositor; i = inactive; u = inconclusive; x = not tested or not shown; [ ] = dose if it differs, or a comment. A selection: hits, their analogues and other compounds. The true share with any hit is near 10%. Unless noted, calls come from the whole dose curve; as a rule, active = well fitted curve in the direction sought with a large enough effect; inconclusive = small, poorly fitted or top-dose-only effect, or another doubt; inactive = no such curve, though single readings can be large; an effect the other way counts as inactive or inconclusive. % is set by controls: 0 for no effect and ±100 for the full control effect; potency is the fitted concentration of half-maximal effect.

SMILES	NIH3T3 tox	NPR1 antag	HEK293 tox	FLuc inh	GPT2 inhibitor
O=C(Cc1cccc(F)c1)N1CC(Oc2cccc(-c3nc(-c4ccccc4)no3)c2)C1	35.5µM*	x	u	x	-6.0%
Cc1ccc(-c2cccc(CN3CCCC3C(=O)NCC(C)C)c2)cc1Cl (stereo not drawn)	35.5µM*	x	39.8µM*	x	x
O=C(CN1CCCC1)N[C@H]1CC[C@H](Nc2nccc(-c3cccnc3)n2)C1	u	1.9%	44.7µM*	i	3.8%
O=C(N[C@H]1CCN2C(=O)c3cc(-c4ccccc4)ccc3NC(=O)[C@H]12)c1cccc(F)c1	u	-17.6%[70.6 µM]	89.1µM*	u	-15.4%[88.5 µM]
CN(CC1CCOC1)C(=O)Nc1ccc(Cl)cc1F (stereo not drawn)	i	6.1%	1.8%	i	i
Cc1ccc(CNC(=O)Cn2ccn3nc4c(c3c2=O)CCCC4)cc1	i	3.1%	8.6%	i	0.1%
COc1cc(F)ccc1-c1cn(C)c(=O)n2cc(CN3CCOCC3)nc12	112µM*	3.0%[70.6 µM]	-8.2%[172 µM]	i	-0.1%[88.5 µM]
O=C(c1ccco1)N1CCC(n2cc(-c3nc(-c4ccccc4)no3)nn2)C1 (stereo not drawn)	u	-27.1%	u	35.5µM*	0.8%
O=C(Nc1ccccc1)[C@@H]1C[C@@H](c2cccc(C(F)(F)F)c2)N(CC2CCOCC2)C1	u	u	56.2µM*	i	u
CN(Cc1ccccc1)Cc1nc2c(n1Cc1ccccc1)C(=O)N(Cc1ccccc1F)CCN2	u	-0.1%	39.8µM*	i	i
O=C1CC2(CCN(Cc3ccc(C(F)(F)F)cc3F)C2)C(=O)N1 (stereo not drawn)	-2.3%	3.9%	-32.3%	i	i[11.5 µM]
COc1ccc(F)cc1-c1ccc(CN2CCCCC2C(=O)NCc2cccc(F)c2)cc1 (stereo not drawn)	35.5µM*	x	u	x	x
O=C(N[C@H]1CCN2C(=O)N(c3cccc4nsnc34)C(=O)[C@@H]2C1)c1ccnc(Cl)c1	-6.0%	0.8%	-11.8%	i	-25.1%
O=C(Nc1ccc2c(c1)OCCO2)N1CCC(Cc2noc(C3CCOCC3)n2)C1 (stereo not drawn)	-34.5%	-12.7%	-7.4%	17.8µM*	-14.7%
COc1ccc(C(=O)N[C@@H]2CN(Cc3cccnc3)C[C@H]2CN(C)C)cc1F	u	3.3%	u	i	0.4%
CCc1ccc(NC(=O)c2ccc(CN3C(=O)NC4(CCOCC4)C3=O)cc2)cc1	u	u	u	12.6µM*	i
O=C(c1nc(-c2ccccc2)c2ccccn12)N1CCCC1	-11.6%[138 µM]	2.1%[70.6 µM]	u	i	i
CSc1cccc(NC(=O)N2CCC(c3cc(-c4cccc(C)c4)n[nH]3)CC2)c1	17.8µM*	-20.1%	44.7µM*	i	u
COc1ccc(CNC(=O)C2CCCN2Cc2cccc(-c3ccc(C)c(Cl)c3)c2)cc1 (stereo not drawn)	31.6µM*	x	35.5µM*	x	x
Cc1ccc(C(=O)N2CCCN(Cc3ccncc3)C(c3ccccc3)CC(=O)NCC2)s1 (stereo not drawn)	u	1.8%	u	u	i
COc1ccc(Nc2ccnc(N3CCC(NC(=O)C4CC4)CC3)n2)cc1	-19.6%	x	u	x	i
O=C(CCn1cccn1)N1CCC2(CC1)CN(Cc1ccccc1)CC2CO (stereo not drawn)	u	0.7%	u	i	i
